Marburg entry inh – blocks Marburg virus binding to or entry into cells; Marburg virus pseudotyped entry inhibition, cell reporter; Potency, µM (highest dose often 37.8 µM), for inactives: top-dose activity change, negative = inhibition, usual class: inhibitors; actives 1.8% (n = 300,000); AID 540276; calls by dose curve; tested in HEK293 cells; also: potency is read from the fitted curve at half-maximal effect; % is scaled to controls: 0 for no effect and ±100 for the full control effect
Cycloheximide cs – counter-screen hit for Shiga toxin inhibitors, cycloheximide; cell reporter, cycloheximide protein synthesis inhibition counterscreen; max response, %; actives 12% (n = 300,000); AID 2314; in the data active = max response mostly above about 13%, no sharp cut-off; inactive = mostly below about 14%; also: read at 38.3 µM for the half of the compounds with a filed dose; 0% is about no effect
Shiga toxin inh – inhibitors of Shiga toxin in Vero cells. Vero cells, Shiga toxin protein synthesis inhibition reporter. inhibition, % at 38.7 µM. actives 9.2% (n = 290,000). AID 2315; in the data active = inhibition mostly above about 28%, no sharp cut-off; inactive = mostly below about 43%; also: 0% is about no effect
LASV entry inh – Lassa virus entry inhibition; Lassa virus pseudotype entry inhibition, cell reporter; Potency, µM (doses to about 37.9 µM), without a hit: at the highest dose activity change, negative = inhibition, usual class: inhibitors; actives 1.2% (n = 300,000); calls by dose curve; tested in HEK293 cells; also: potency is read from the fitted curve at half-maximal effect; % is scaled to controls: 0 for no effect and ±100 for the full control effect; nearly all actives have a fitted effect of over 50% in size
* hit, by the source's call; ? = inconclusive; / = no result shown; + = active, no number; [ ] = another dose, or the depositor's remark. Most compounds without a hit are left out; they make up all but 12% or so of the library.

SMILES	Marburg entry inh	Cycloheximide cs	Shiga toxin inh	LASV entry inh
CCOC(=O)Cc1csc(Nc2ccc(Cl)cc2)n1	/	48*	11*	/
CCc1ccc(/C=C(/C#N)C(N)=S)cc1	?	-3	-7	12%
COC(=O)c1ccccc1NC(=O)c1ccc2nccnc2c1	?	6	-2	8%
O=C(O)CCC(=O)N1CCc2cc(S(=O)(=O)NCc3ccc(F)cc3)ccc21	4%[46.1 µM]	/	/	0%[46.1 µM]
O=C(Cn1nnc(-c2ccccc2)n1)N/N=C/c1cc([N+](=O)[O-])ccc1O	3%	-3	17	3%
Cc1ccccc1-n1ncc2c1CC(C)(C)CC2NC(=O)c1snnc1C (stereo not given)	/	-1	-10	/
CC(NC(=O)c1cc(-c2ccncc2)nc2ccc(Cl)cc12)C1CCCO1 (stereo not given)	-28%	13*	38*	9%
CCOc1ccc(C(=O)NCc2ccco2)cc1OC	/	9	14	/
COCCN(CCOC)Cc1c(O)ccc2c1O/C(=C\c1ccc(C)o1)C2=O	0%[46.1 µM]	0	-6	4%[46.1 µM]
CCn1nc(C(=O)N[C@@H](CCSC)c2nc3ccccc3[nH]2)c2ccccc2c1=O	22%	25*	23	4%
CCC(=O)c1ccc(OCC(O)Cn2c(C)nc3ccccc32)cc1 (stereo not given)	6.3µM*	1	1	?
COc1ccccc1NC(=O)c1ccc(N)cc1	14%	16*	60*	2%
C[C@@H]1CC2=CCCC2[C@]2(O1)C(=O)N(Cc1ccc(Br)cc1)c1cccc(Br)c12 (stereo not given in full)	-25%[14.2 µM]	/	/	?
CC[N+](C)(CC)CCOC(=O)[C@@](O)(c1ccccc1)C1CCCCC1	22%	/	/	/
COc1ccc(-n2c(C)cc(C(=O)COC(=O)Cc3n[nH]c(=O)c4ccccc34)c2C)cc1	?	-6	14	?
CC1CCCCC1OCCNC(=O)c1ccco1 (stereo not given)	13%[46.1 µM]	/	/	/
Cc1ccccc1-c1cccc([C@@H]2C[C@H]3CN(Cc4cccnc4)C(=O)[C@]34CCCN24)c1	?	-3	-6	?
CCCC(=O)N1CCN(c2ccc(NC(=O)c3cc4ccccc4o3)cc2Cl)CC1	?	13	11	16µM*
CCOC(=O)C1CCN(c2cc(C)nc3c(-c4ccccc4OC)c(C)nn23)CC1	/	/	/	-5%[46.1 µM]
COc1ccc(CCNC(=O)c2coc3ccccc3c2=O)cc1OC	-14%	27	24	?
O=C(c1cc(COc2ccc(F)c(F)c2)on1)N1CCSCC1	-1%	47*	62*	?
COc1ccc(C=O)c(OCc2cn(CC(=O)c3ccc(O)cc3)nn2)c1	/	/	/	0%[46.1 µM]
CC1Cc2ccccc2N1S(=O)(=O)c1cccc(C(=O)NCc2ccncc2)c1 (stereo not given)	7.9µM*	/	/	-20%
CC(C)(C)C(=O)NC1CCN(CC(=O)Nc2ccc3c(c2)OCO3)CC1	-12%[46.1 µM]	-1	-1	-28%[46.1 µM]
CC(=O)NS(=O)(=O)c1ccc(NC(=O)/C=C/c2ccccc2)cc1	1%[46.1 µM]	1	-17	-4%[46.1 µM]
SMILES	Marburg entry inh	Cycloheximide cs	Shiga toxin inh	LASV entry inh
Cc1ccc(NC(=O)OCCNC(=O)OC(C)C)cc1	?	42*	81*	-11%
CCC(=O)NC(=S)Nc1ccc(NC(=O)c2cc3ccccc3o2)c(OC)c1	?	1	30*	3%[46.1 µM]
Cc1cc(C(=O)N/N=C/c2cccn2C)n[nH]1	?	33*	+	7%
CC(C)(C)c1ccc(/C=C/C(=O)Nc2ccncc2)cc1	?	53*	67*	?
N#Cc1nc(-c2cccc(Cl)c2)oc1NCc1cccnc1	?	26	46*	-12%
O=C(COC(=O)c1cc(Br)ccc1O)Nc1cccnc1Cl	27%	/	/	-1%
Cc1ccc(C(=O)N/N=C\c2cccs2)cn1	2%[46.1 µM]	25*	82*	10%
CN(CC(=O)Nc1ccc(OC(F)(F)F)cc1)S(=O)(=O)c1cnc[nH]1	?	12	25	0%[46.1 µM]
CC1=C/C(=N\NC(=S)NCc2ccccc2)CC1	-7%	26*	56*	3%
Cc1ccc(N(Cc2ccco2)C(=O)c2ccc(N3CCCCC3)c([N+](=O)[O-])c2)cc1	23µM*	44*	106*	?
O=C(Nc1ccc(N2CCN(C(=O)c3ccco3)CC2)cc1)c1ccccc1Br	-17%[46.1 µM]	9	-30	?
CCCCC(=O)Nc1nc(C)c(C(C)=O)s1	/	-3	-7	/
CC(=O)c1cccc(NC(=O)CCC(=O)c2ccc(F)cc2)c1	5%[46.1 µM]	16	17	39%[46.1 µM]
O=C1OC(c2ccccc2)/C(=C(/O)c2ccccc2)C1=O (stereo not given)	18%	39*	101*	7%
Cc1ccc(C(=O)Nc2cc3[nH]c(=O)oc3cc2C)cc1	0%	11	24*	/
COc1ccccc1NC(=O)Cn1c(=O)oc2cc(S(=O)(=O)NCc3ccccc3)ccc21	-15%[46.1 µM]	/	/	/
CC(=O)Nc1cccc(NC(=O)c2ccco2)c1	-1%	-2	14	7%
COc1ccc(CNC(=O)c2noc3c2CCCCC3)cc1	10%	25*	85*	-22%
Brc1ccc(-c2nc(-c3ccccc3)no2)o1	?	59*	104*	?
Cn1cc(C(=O)N/N=C/c2cccs2)c2ccccc21	?	39*	67*	18%
O=C(Nc1sc2c(c1C(=O)O)CCCC2)c1ccc(Cl)cc1	6.3µM*	19*	29	7.9µM*
Cc1ccccc1/C=N/Nc1nc2ccccc2[nH]1	-27%[46.1 µM]	49*	76*	?
CC(=O)c1c(C)[nH]c(C(=O)OCC(=O)N2CC(C)OC(C)C2)c1C (stereo not given)	2%	/	/	-13%
Cc1ccc(-n2ncc3c(SCc4cccnc4)ncnc32)c(C)c1	?	13	13	2.8µM*
Cc1nn(Cc2ccccc2Cl)c(C)c1C(=O)Nc1nnc(C2CC2)s1	0.89µM*	11	10	?
SMILES	Marburg entry inh	Cycloheximide cs	Shiga toxin inh	LASV entry inh
CCCc1nnc(NC(=O)CCC(=O)N2CCN(S(=O)(=O)c3ccc(C)cc3)CC2)s1	7%[46.1 µM]	21	53*	-14%
COc1ccccc1C(=O)NNC(=O)c1cccc(Cl)c1	/	28*	46	/
c1ccc(Cn2nnc(-c3ccccc3)n2)cc1	2%	35*	94*	?
Cc1cc(C)n(-c2cccc(C(=O)O)c2)n1	9%	-3	-8	15%
COc1ccc(/C=N/NC(=O)c2ccc(CSc3nc(C)cc(C)n3)cc2)cc1O	-23%	4	-6	-3%
Clc1ccccc1N=C1NN=C(c2cccs2)CS1	?	53*	98*	?
CC(C)(C)c1ccc(NC(=O)COC(=O)c2ccc3ncsc3c2)cc1	?	/	/	-20%
Cc1cc2ncn(C3CC(=O)N(Cc4ccccc4)C3=O)c2cc1C (stereo not given)	15%	-2	-9	-5%
COc1ccc(N2CCN(c3oc(Cc4ccccc4)nc3C#N)CC2)cc1	?	-4	-22	5.2µM*
